A selection: hits, their analogues and other compounds. The true share with any hit is near 12%.
RORg inh: ROR gamma (mouse) transcription inhibition; P51450; hit rate 5.4% among 310,000; Drosophila S2 Gal4-RORgamma UAS-luciferase reporter, 20 h; Potency, µM (series often up to 53.6 µM), inactives show top-dose activity change, negative = inhibition, actives largely listed as inhibitors; further: nearly all actives have a fitted effect of over 60% in size
Target sequence (P51450 whole entry, looked up, the tested form may be a part): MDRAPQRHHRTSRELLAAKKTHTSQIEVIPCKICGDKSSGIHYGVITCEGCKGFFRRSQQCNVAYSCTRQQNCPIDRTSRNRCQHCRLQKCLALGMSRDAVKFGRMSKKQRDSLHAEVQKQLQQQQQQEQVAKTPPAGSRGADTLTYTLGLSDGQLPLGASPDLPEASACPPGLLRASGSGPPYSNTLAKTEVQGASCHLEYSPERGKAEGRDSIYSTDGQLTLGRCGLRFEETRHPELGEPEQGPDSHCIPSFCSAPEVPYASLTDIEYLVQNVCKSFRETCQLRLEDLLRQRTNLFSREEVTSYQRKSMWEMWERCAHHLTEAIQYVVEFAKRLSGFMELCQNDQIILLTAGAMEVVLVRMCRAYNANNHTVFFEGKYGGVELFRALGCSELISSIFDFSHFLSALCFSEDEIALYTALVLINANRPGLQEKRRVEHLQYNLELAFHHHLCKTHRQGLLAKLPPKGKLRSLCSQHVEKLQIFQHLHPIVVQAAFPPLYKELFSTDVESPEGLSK
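Schneider cells (Drosophila), stable Gal4 DBD–ROR gamma + UAS-luc; 1 hr cmpd preincubation; Cu2+ induction 700 uM final; 20 hr ambient; luminescence.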
ALDH1A1 inh: ALDH1A1 (human) enzyme inhibition; P00352; Purified ALDH1A1, NADH fluorescence, propionaldehyde substrate; Potency, µM (doses to about 75.3 µM), for the others: at the highest dose activity, negative = inhibition, actives largely listed as inhibitors; hit rate 7.3% among 220,000; AID 1030; active means well fitted inhibition curve with a large enough effect, not every such curve was filed as active; inconclusive means small, poorly fitted or top-dose-only effect, or another doubt; inactive means no such curve, though single readings can be large or run the other way;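 further: plate controls were no enzyme wells and a reference inhibitor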
PLK1 PBD block: blocks phosphopeptide binding to human PLK1 polo-box domain; P53350; Potency, µM, inactives show max response, negative = inhibition, usual class: inhibitors; hit rate 2.8% among 360,000; Plk1 PBD binding of FITC phosphopeptide, fluorescence polarization; further: series mostly up to about 57 µM; nearly all actives have a fitted effect of over 65% in size
Sfp inh: blocks B. subtilis Sfp PPTase activity; Q9F4F7; Biochemical Sfp PPTase activity, qHTS; Potency, µM, without a hit: largest response in the series, negative = inhibition, most hits filed as inhibitors; hit rate 3.5% among 310,000; AID 1490;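 further: the enzyme is Sfp with the accession as filed and its product quenches rhodamine fluorescence; 0% = enzyme reaction without inhibitor and -100% = no enzyme wells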
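With Hepes-Na pH 7.6 buffer containing 10 mM MgCl2, Sfp (15 nM) modified BHQ-2-YbbR (12.5 uM) using rhodamine-CoA (5 uM). Two reads 30 minutes apart at 525/598 nm yielded each well's rate.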
Gal4-VP16 FLuc: Gal4-VP16 reporter inhibition counter-screen | Drosophila S2 Gal4-VP16 UAS-luciferase, luminescence, 20 h | Potency, µM (doses to about 53.6 µM), for the others: at the highest dose activity, negative = inhibition, most hits filed as inhibitors | hit rate 3.5% among 310,000 | AID 2546;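 further: Gal4-VP16 expression switched on by copper sulfate through the metallothionein promoter; nearly all actives have a fitted effect of over 50% in size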
Numbers without * were called inactive; ? = inconclusive; / = not tested or not shown; [ ] = remark or other dose. Unless noted, the call rests on the fitted dose curve; in most records, active means well fitted curve in the direction sought with a large enough effect; inconclusive means small, poorly fitted or top-dose-only effect, or another doubt; inactive means no such curve, though single readings can be large; an effect the other way counts as inactive or inconclusive. Unless noted, on the % scale 0 is the no-effect control and ±100 the full control effect; potency means the concentration at half of the fitted maximal effect.

SMILES | RORg inh | ALDH1A1 inh | PLK1 PBD block | Sfp inh | Gal4-VP16 FLuc
Clc1ccccc1OCCNc1nc(NCC2CC2)nc2ccsc12 | / | / | -2.3% | / | /
CNC(=O)C1C(=S)NC(N)=C(C#N)C1c1ccccc1 (stereo not drawn) | ? | 17.8µM* | 26.7µM* | 3.98µM* | ?
OCC[C@@H]1C[C@H](O)[C@@H](O)[C@@]2(OCCCc3cc(C(F)(F)F)ccc32)O1 | / | / | -10.5% | / | /
CC(C)=C(C#N)c1nc2ccccc2s1 | 43.9% | -6.7% | -6.9% | 0.5% | -1.3%
COC(=O)c1ccc(NC(=S)NC2CCc3ccccc32)cc1 (stereo not drawn) | 7.94µM* | 3.8% | -6.8% | -1.6% | ?
CCOC(=O)c1c(C)[nH]c(=S)c(C#N)c1-c1ccc(OC)cc1 | 12.6µM* | ? | -19.7% | ? | ?
CCOC(=O)Cc1cc(=O)[nH]c(Nc2nc3ccccc3o2)n1 | 10µM* | 1.2% | 1.1% | 3.8% | 15.8µM*
O=C(/C=C/c1cccs1)NC(=S)Nc1ccccc1 | 3.16µM* | ? | -11.5% | -6.4% | 8.91µM*
CC1(C)CCC(C)(C)c2cc(C(=O)Nc3ccc(C(=O)O)cc3)ccc21 | 2.2% | -12.6% | / | 24.3% | 4.6%
CCNC(=O)C1(C)CCCN(C(=O)c2ccc3c(c2)C(C)(C)CCC3(C)C)C1 (stereo not drawn) | / | / | -7.1% | / | /
COC(=O)C1[C@@H](OC)C(OC(=O)COc2ccc(OC)cc2)C[C@@H]2CN3CCc4c([nH]c5cc(OC)ccc45)[C@H]3C[C@H]12 (stereo partly drawn) | 11.5% | / | / | 16.2% | -7.3%
COc1ccc(N2C(=O)/C(=C\c3ccco3)N=C2SCC(=O)N(C(C)C)C(C)C)cc1Cl | ? | -1.3% | -19.4% | 56.2µM* | 10µM*
CCN(CC)c1nc(C#N)nc(N(CC)CC)n1 | 18.5% | -13.6% | 1.5% | 2.1% | 0.8%
O=C(NCc1ccccc1)c1ccc(S(=O)(=O)N2CCCc3ccccc32)cc1 | ? | -11.1% | -6.6% | 16.9% | -6.3%
CC1Cc2ccccc2N1Cc1cc(=O)n2ccsc2n1 (stereo not drawn) | 29.9% | -79.7% | 23.8µM* | -23.9% | -11.6%
COc1ccc(OC)c(C2=NS(=O)(=O)N(C)C(C(=O)Nc3ccc(F)cc3F)=C2)c1 | ? | / | 29.9µM* | 6.3% | -26.7%
O=C(CN1C(=O)c2ccccc2S1(=O)=O)Nc1ccc(S(=O)(=O)N2CCCCC2)cc1 | 11.5% | -2.2% | 23.8µM* | 20.2% | 16.0%
Cc1ccc(NC(=O)CSc2nnc(CCNC(=O)OC(C)(C)C)o2)c(C)c1 | -0.2% | 2.2% | 4.4% | 15.6% | 12.9%
Cc1ccc(NC(=O)CCN2CCN(C/C=C/c3ccccc3)CC2)cc1C | 18.1% | 14.1µM* | -3.7% | 89.1µM* | -19.4%
COc1ccc(CNc2ccc(C)c(C)c2)cc1 | 27.5% | -6.1% | 1.7% | 12.5% | 17.9%
CCN(CC)c1ccc(/C=N/NC(=O)c2ccoc2C)cc1 | 20µM* | / | 4.5% | 5.9% | ?
CCOc1ccccc1NC(=O)/C=C/C(N)=O | 4.47µM* | -14.7% | -13.5% | -17.0% | 5.62µM*
O=C(NNC(=S)NC(=O)c1cccs1)c1ccc(NC(=O)c2ccccc2)cc1 | 4.47µM* | ? | -11.4% | 16.2% | 6.31µM*
O=C(NCCO)c1ccc(-n2c(=O)c(=O)[nH]c3ccccc32)cc1 | / | -1.8% | / | / | /
CC(C)C[C@H](NC(=O)c1nc[nH]c1C(=O)NC(c1ccccc1)c1ccccc1)C(=O)OC(C)(C)C | 0.708µM* | ? | -6.7% | 27.2% | 3.55µM*
SMILES | RORg inh | ALDH1A1 inh | PLK1 PBD block | Sfp inh | Gal4-VP16 FLuc
CC(=O)Nc1ccc(SC(C)C(=O)NC(N)=O)cc1 (stereo not drawn) | 32.0% | 8.2% | 23.8µM* | -5.7% | 4.1%
CC(C)(C)c1ccc(C(=O)NNc2cc(N3CCCCC3)nc(N3CCCCC3)n2)cc1 | -93.1% | 3.6% | -10.2% | 1.7% | -8.6%
Cc1cc(N2CCC(C)CC2)nc(SCC(=O)c2ccccc2)n1 | ? | 14.1µM* | -4.8% | -2.4% | -12.3%
C[C@H](NC(=O)C[C@@H]1C=C[C@@H](NC(=O)CN2CCOCC2)[C@@H](CO)O1)c1ccccc1 | / | / | -6.3% | / | /
CCCCCCCCc1nc(=S)[nH][nH]1 | 10µM* | 12.6µM* | ? | 20µM* | ?
COC(=O)[C@@]1(C)[C@H]2C(=O)N(C)C(=O)[C@H]2[C@H]2CN=C(SCc3ccccc3)N21 | / | / | -3.8% | / | /
Cc1ccc(N=Nc2c(O)n(CN3CCOCC3)c3ccccc23)cc1 | 22.7% | -3.8% | -27.4% | 5.7% | -7.8%
CCOC(=O)C1=CCN(S(C)(=O)=O)C1c1ccc(C)cc1 (stereo not drawn) | / | / | -6.3% | / | /
CC(=O)Nc1ccc(CN(C)c2c(C)nc3ccc(C(=O)NCCCn4ccnc4)cn23)cc1 | / | / | -5.8% | / | /
C#CCOCCOCCOCCNc1nc(N2CCN(C(=O)[C@H](Cc3cc4ccccc4[nH]3)n3cc([C@@H](N)CC(C)C)nn3)CC2)nc(N2CCN(C(=O)[C@H](Cc3cc4ccccc4[nH]3)n3cc([C@@H](N)CC(C)C)nn3)CC2)n1 | ? | ? | 0.5% | 15.8µM* | 15.8µM*
O=C(CCCCCNC(=O)c1ccccc1)C[N+](=O)[O-] | -3.8% | 2.24µM* | -10.7% | 13.6% | 6.8%
C[C@H](CO)N1C[C@H](C)[C@H](CN(C)C(=O)OCc2ccccc2)OCc2cnnn2CCCC1=O | / | / | -4.4% | / | /
OC[C@@H]1CN(Cc2ccc(Cl)cc2)C[C@H](n2cnc3c(Nc4ccccc4)ncnc32)O1 | / | / | 6.9% | / | /
COc1ccc2c(c1OC)C(=O)OC2CC(=O)c1ccc(O)cc1 (stereo not drawn) | -13.3% | 28.2µM* | 1.0% | 13.8% | -13.3%
O=C1ON=C(c2ccccc2)/C1=C/c1ccc(O)cc1 | ? | / | 1.68µM* | 50.1µM* | ?
COc1ccc(Cc2nnc(N/N=C/c3ccc(Br)cc3)[nH]c2=O)cc1OC | 13.2% | 10.7% | -4.7% | 6.3% | -7.6%
Cc1ccc(N=C2NC(=O)/C(=C/c3cccn3C)S2)cc1 | -41.9% | / | -2.5% | 7.4% | -9.8%
CCOC(=O)Cc1csc(N/N=C/c2cccc([N+](=O)[O-])c2)n1 | ? | / | -2.2% | -18.7% | -21.7%
CCCCc1nnc(SCCSc2nnc(CCCC)n2N)n1N | -20.0% | 17.8µM* | -3.2% | 5.0% | -10.3%
CCCn1nc([N+](=O)[O-])c(C(C#N)c2nc3ccccc3s2)c(Cl)c1=O (stereo not drawn) | -44.6% | ? | 23.8µM* | 17.5% | ?
Cc1cccc(/C=N/NC(=O)c2cc(C)nc3ccccc23)n1 | 11.2µM* | / | -1.4% | -16.8% | ?
COc1ccc(-c2cc(C(=O)Nc3cccc(O)c3)no2)cc1 | 1.41µM* | / | -8.7% | 16.4% | 3.16µM*
CCCOc1ccc(CSc2nnc(CCC)n2N)cc1 | 11.9% | 8.2% | -11.4% | 7.3% | 3.3%
O=S(=O)(Nc1ccc(Cl)cc1Cl)c1cc(Cl)ccc1Cl | / | 2.1% | / | / | /

High-throughput results as filed in PubChem BioAssay.
